{"source": "PubChem BioAssay AID1159580", "about": "(chemical genetic matrix, 2015)", "experiment": "chemical genetic growth profiling, strain panel (AID 1159580);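 note: tested at 20 µM; growth read once vehicle control cultures reached saturation at 30 °C; 1 = growth at the plate median or of vehicle wells; lower values mean less growth of the strain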", "details": "growth OD", "note": "The whole screen tested about 5,500 compounds, of which about 2,000 (36%) were called active. About 18% were inconclusive and are not listed. This is one part of the list. Values without a mark were called inactive. Cut-off read from the data, not from the text of the source: active = normalized growth mostly below about 0.91 (no sharp cut-off); inconclusive = no clear call, values can overlap the other calls; inactive = mostly above about 0.92.", "data": [{"smiles": "S=c1[nH]c2ccccc2s1", "values": [{"measurement": "normalized growth", "setting": "S. cerevisiae deletion strains, locus YKL009W, strain mrt4, hits give low values", "value": 0.996}, {"measurement": "normalized growth", "setting": "S. cerevisiae deletion strains, locus YKL068W, hits give low values", "value": 1.02}, {"measurement": "normalized growth", "setting": "S. cerevisiae deletion strains, locus YKL085W, strain MDH1 (second series), hits give low values", "value": 1.01}, {"measurement": "normalized growth", "setting": "S. cerevisiae deletion strains, locus YKL085W, strain MDH1, hits give low values", "value": 1.01}, {"measurement": "normalized growth", "setting": "S. cerevisiae deletion strains, locus YKL160W, strain elf1, hits give low values", "value": 1.01}, {"measurement": "normalized growth", "setting": "S. cerevisiae deletion strains, locus YKL190W, strain CNB1, hits give low values", "value": 0.99}, {"measurement": "normalized growth", "setting": "S. cerevisiae deletion strains, locus YKR001C, strain vps1, hits give low values", "value": 0.954}, {"measurement": "normalized growth", "setting": "S. cerevisiae deletion strains, locus YKR026C, strain gcn3, hits give low values", "value": 0.992}, {"measurement": "normalized growth", "setting": "S. cerevisiae deletion strains, locus YKR091W, strain srl3, hits give low values", "value": 0.999}, {"measurement": "normalized growth", "setting": "S. cerevisiae deletion strains, locus YLL001W, strain dnm1, hits give low values", "value": 0.992}, {"measurement": "normalized growth", "setting": "S. cerevisiae deletion strains, locus YLL026W, hits give low values", "value": 0.989}, {"measurement": "normalized growth", "setting": "S. cerevisiae deletion strains, locus YLL041C, strain sdh2, hits give low values", "value": 0.98}, {"measurement": "normalized growth", "setting": "S. cerevisiae deletion strains, locus YLR027C, strain aat2, hits give low values", "value": 0.972}, {"measurement": "normalized growth", "setting": "S. cerevisiae deletion strains, locus YLR039C, strain RIC1, hits give low values", "value": 0.858}, {"measurement": "normalized growth", "setting": "S. cerevisiae deletion strains, locus YLR058C, strain SHM2, hits give low values", "value": 0.962}, {"measurement": "normalized growth", "setting": "S. cerevisiae deletion strains, locus YLR102C, strain apc9, hits give low values", "value": 1.01}, {"measurement": "normalized growth", "setting": "S. cerevisiae deletion strains, locus YLR113W, strain HOG1, hits give low values", "value": 0.919}, {"measurement": "normalized growth", "setting": "S. cerevisiae deletion strains, locus YLR221C, strain rsa3, hits give low values", "value": 0.936}, {"measurement": "normalized growth", "setting": "S. cerevisiae deletion strains, locus YLR258W, strain gsy2, hits give low values", "value": 0.988}, {"measurement": "normalized growth", "setting": "S. cerevisiae deletion strains, locus YLR262C, strain YPT6 (second series), hits give low values", "value": "0.82 (active)"}, {"measurement": "normalized growth", "setting": "S. cerevisiae deletion strains, locus YLR262C, strain YPT6, hits give low values", "value": 0.921}, {"measurement": "normalized growth", "setting": "S. cerevisiae deletion strains, locus YLR268W, strain sec22, hits give low values", "value": 0.932}, {"measurement": "normalized growth", "setting": "S. cerevisiae deletion strains, locus YLR320W, strain mms22, hits give low values", "value": 0.967}, {"measurement": "normalized growth", "setting": "S. cerevisiae deletion strains, locus YLR330W, strain CHS5, hits give low values", "value": 0.997}, {"measurement": "normalized growth", "setting": "S. cerevisiae deletion strains, locus YLR342W, strain FKS1 (second series), hits give low values", "value": 0.808}, {"measurement": "normalized growth", "setting": "S. cerevisiae deletion strains, locus YLR342W, strain FKS1, hits give low values", "value": 0.972}, {"measurement": "normalized growth", "setting": "S. cerevisiae deletion strains, locus YLR357W, strain rsc2, hits give low values", "value": 0.879}, {"measurement": "normalized growth", "setting": "S. cerevisiae deletion strains, locus YLR370C, strain arc18, hits give low values", "value": 0.971}, {"measurement": "normalized growth", "setting": "S. cerevisiae deletion strains, locus YLR371W, strain rom2, hits give low values", "value": 1.01}, {"measurement": "normalized growth", "setting": "S. cerevisiae deletion strains, locus YLR384C, strain iki3, hits give low values", "value": 0.982}, {"measurement": "normalized growth", "setting": "S. cerevisiae deletion strains, locus YLR418C, strain cdc73, hits give low values", "value": 0.907}, {"measurement": "normalized growth", "setting": "S. cerevisiae deletion strains, locus YML016C, strain PPZ1, hits give low values", "value": 0.973}, {"measurement": "normalized growth", "setting": "S. cerevisiae deletion strains, locus YML032C, strain rad52, hits give low values", "value": 1}, {"measurement": "normalized growth", "setting": "S. cerevisiae deletion strains, locus YML120C, strain ndi1, hits give low values", "value": 1.07}, {"measurement": "normalized growth", "setting": "S. cerevisiae deletion strains, locus YML124C, strain tub3, hits give low values", "value": 1.01}, {"measurement": "normalized growth", "setting": "S. cerevisiae deletion strains, locus YMR058W, strain fet3, hits give low values", "value": 0.947}, {"measurement": "normalized growth", "setting": "S. cerevisiae deletion strains, locus YMR078C, strain ctf18, hits give low values", "value": 1}, {"measurement": "normalized growth", "setting": "S. cerevisiae deletion strains, locus YMR125W, strain sto1, hits give low values", "value": 1.11}, {"measurement": "normalized growth", "setting": "S. cerevisiae deletion strains, locus YMR129W, hits give low values", "value": 0.993}, {"measurement": "normalized growth", "setting": "S. cerevisiae deletion strains, locus YMR205C, strain PFK2, hits give low values", "value": 1.03}, {"measurement": "normalized growth", "setting": "S. cerevisiae deletion strains, locus YMR223W, strain ubp8, hits give low values", "value": 0.95}, {"measurement": "normalized growth", "setting": "S. cerevisiae deletion strains, locus YMR231W, strain pep5, hits give low values", "value": 0.973}, {"measurement": "normalized growth", "setting": "S. cerevisiae deletion strains, locus YMR263W, strain SAP30, hits give low values", "value": 0.994}, {"measurement": "normalized growth", "setting": "S. cerevisiae deletion strains, locus YMR307W, strain GAS1, hits give low values", "value": 0.862}, {"measurement": "normalized growth", "setting": "S. cerevisiae deletion strains, locus YNL067W, strain RPL9B, hits give low values", "value": 0.992}, {"measurement": "normalized growth", "setting": "S. cerevisiae deletion strains, locus YNL071W, strain lat1, hits give low values", "value": 0.929}, {"measurement": "normalized growth", "setting": "S. cerevisiae deletion strains, locus YNL128W, strain TEP1, hits give low values", "value": 1.02}, {"measurement": "normalized growth", "setting": "S. cerevisiae deletion strains, locus YNL153C, strain GIM3, hits give low values", "value": 0.973}, {"measurement": "normalized growth", "setting": "S. cerevisiae deletion strains, locus YNL183C, strain NPR1, hits give low values", "value": "0.751 (active)"}, {"measurement": "normalized growth", "setting": "S. cerevisiae deletion strains, locus YNL209W, strain ssb2, hits give low values", "value": 0.984}, {"measurement": "normalized growth", "setting": "S. cerevisiae deletion strains, locus YNL233W, strain BNI4, hits give low values", "value": 0.985}, {"measurement": "normalized growth", "setting": "S. cerevisiae deletion strains, locus YNL248C, strain rpa49, hits give low values", "value": 0.974}, {"measurement": "normalized growth", "setting": "S. cerevisiae deletion strains, locus YNL250W, strain rad50, hits give low values", "value": 1.01}, {"measurement": "normalized growth", "setting": "S. cerevisiae deletion strains, locus YNL271C, strain bni1, hits give low values", "value": 0.99}, {"measurement": "normalized growth", "setting": "S. cerevisiae deletion strains, locus YNL298W, strain CLA4, hits give low values", "value": 1.01}, {"measurement": "normalized growth", "setting": "S. cerevisiae deletion strains, locus YNL307C, strain MCK1, hits give low values", "value": 0.97}, {"measurement": "normalized growth", "setting": "S. cerevisiae deletion strains, locus YNL322C, strain KRE1 (second series), hits give low values", "value": 1.02}, {"measurement": "normalized growth", "setting": "S. cerevisiae deletion strains, locus YNL322C, strain KRE1, hits give low values", "value": 1}, {"measurement": "normalized growth", "setting": "S. cerevisiae deletion strains, locus YNR049C, strain mso1, hits give low values", "value": 0.983}, {"measurement": "normalized growth", "setting": "S. cerevisiae deletion strains, locus YNR052C, strain pop2, hits give low values", "value": 0.984}, {"measurement": "normalized growth", "setting": "S. cerevisiae deletion strains, locus YOL006C, strain TOP1, hits give low values", "value": "0.417 (active)"}, {"measurement": "normalized growth", "setting": "S. cerevisiae deletion strains, locus YOL012C, strain htz1", "value": 0.93}, {"measurement": "normalized growth", "setting": "S. cerevisiae deletion strains, locus YOL147C, strain pex11, hits give low values", "value": 0.99}, {"measurement": "normalized growth", "setting": "S. cerevisiae deletion strains, locus YOR001W, strain rrp6, hits give low values", "value": 0.943}, {"measurement": "normalized growth", "setting": "S. cerevisiae deletion strains, locus YOR061W, strain CKA2, hits give low values", "value": 0.985}, {"measurement": "normalized growth", "setting": "S. cerevisiae deletion strains, locus YOR069W, strain VPS5, hits give low values", "value": 0.99}, {"measurement": "normalized growth", "setting": "S. cerevisiae deletion strains, locus YOR070C, strain gyp1, hits give low values", "value": 0.97}, {"measurement": "normalized growth", "setting": "S. cerevisiae deletion strains, locus YOR080W, strain dia2, hits give low values", "value": 0.992}, {"measurement": "normalized growth", "setting": "S. cerevisiae deletion strains, locus YOR083W, strain WHI5, hits give low values", "value": 0.997}, {"measurement": "normalized growth", "setting": "S. cerevisiae deletion strains, locus YOR106W, strain vam3, hits give low values", "value": "0.865 (active)"}, {"measurement": "normalized growth", "setting": "S. cerevisiae deletion strains, locus YOR136W, strain idh2, hits give low values", "value": 0.999}, {"measurement": "normalized growth", "setting": "S. cerevisiae deletion strains, locus YOR144C, strain elg1, hits give low values", "value": 1.01}, {"measurement": "normalized growth", "setting": "S. cerevisiae deletion strains, locus YOR184W, strain ser1, hits give low values", "value": 0.88}, {"measurement": "normalized growth", "setting": "S. cerevisiae deletion strains, locus YOR231W, strain MKK1, hits give low values", "value": "0.798 (active)"}, {"measurement": "normalized growth", "setting": "S. cerevisiae deletion strains, locus YOR265W, strain rbl2, hits give low values", "value": 0.976}, {"measurement": "normalized growth", "setting": "S. cerevisiae deletion strains, locus YOR270C, strain vph1, hits give low values", "value": 0.834}, {"measurement": "normalized growth", "setting": "S. cerevisiae deletion strains, locus YOR290C, strain snf2, hits give low values", "value": 0.991}, {"measurement": "normalized growth", "setting": "S. cerevisiae deletion strains, locus YOR316C, strain cot1, hits give low values", "value": 1.02}, {"measurement": "normalized growth", "setting": "S. cerevisiae deletion strains, locus YPL051W, strain arl3, hits give low values", "value": "0.904 (active)"}, {"measurement": "normalized growth", "setting": "S. cerevisiae deletion strains, locus YPL055C, strain LGE1, hits give low values", "value": 0.987}, {"measurement": "normalized growth", "setting": "S. cerevisiae deletion strains, locus YPL078C, strain atp4, hits give low values", "value": 1}, {"measurement": "normalized growth", "setting": "S. cerevisiae deletion strains, locus YPL106C, strain sse1, hits give low values", "value": 0.986}, {"measurement": "normalized growth", "setting": "S. cerevisiae deletion strains, locus YPL240C, strain hsp82, hits give low values", "value": 0.986}, {"measurement": "normalized growth", "setting": "S. cerevisiae deletion strains, locus YPL241C, strain CIN2, hits give low values", "value": 0.998}, {"measurement": "normalized growth", "setting": "S. cerevisiae deletion strains, locus YPL256C, strain CLN2, hits give low values", "value": 0.904}, {"measurement": "normalized growth", "setting": "S. cerevisiae deletion strains, locus YPR119W, strain clb2, hits give low values", "value": 1.02}, {"measurement": "normalized growth", "setting": "S. cerevisiae deletion strains, locus YPR141C, strain kar3, hits give low values", "value": 1.01}, {"measurement": "normalized growth", "setting": "S. cerevisiae deletion strains, locus YPR163C, strain tif3, hits give low values", "value": 1}, {"measurement": "normalized growth", "setting": "S. cerevisiae deletion strains, locus YPR167C, strain met16, hits give low values", "value": 1.02}, {"measurement": "normalized growth", "setting": "S. cerevisiae deletion strains, strain wtn01, hits give low values", "value": 0.977}, {"measurement": "normalized growth", "setting": "S. cerevisiae strains, strain wild type, hits give low values", "value": 0.996}]}]}
